In all, about 5,500 compounds went through this assay and about 2,000 (36%) were called active. Not shown: some 18% with an inconclusive outcome. Cut-off read from the data, not from the text of the source: active = normalized growth mostly below about 0.91 (no sharp cut-off); inconclusive = no clear call, values can overlap the other calls; inactive = mostly above about 0.92. The list shows a part of the results.
Experiment: chemical genetic growth profiling, strain panel (AID 1159580);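 note: tested at 20 µM; growth read once vehicle control cultures reached saturation at 30 °C; 1 = growth at the plate median or of vehicle wells; lower values mean less growth of the strain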
Conditions: S. cerevisiae deletion strains, growth OD
[1] = locus YDL101C, strain DUN1, active compounds read low
[2] = locus YHR030C, strain SLT2, active compounds read low

Measured: normalized growth

CN(C)/C=C1/C(=O)NN=C1CSc1ccccn1
inactive: locus YAL013W, strain DEP1, active compounds read low 1 | locus YBR229C, strain ROT2, active compounds read low 0.999 | locus YCL061C, strain MRC1, active compounds read low 1.03 | [1] 1.03 | locus YDR150W, strain NUM1, active compounds read low 1.04 | locus YEL061C, strain CIN8, active compounds read low 0.999 | locus YGR078C, strain PAC10, active compounds read low 1.02 | [2] 1.09 | locus YHR087W, strain rtc3, active compounds read low 0.948 | locus YJR043C, strain POL32, active compounds read low 1.02 | locus YJR075W, strain HOC1, active compounds read low 1.01 | locus YKL190W, strain CNB1, active compounds read low 1.02 | locus YLR039C, strain RIC1, active compounds read low 1.11 | locus YLR058C, strain SHM2 (second series), active compounds read low 0.974 | locus YLR085C, strain ARP6, active compounds read low 1.05 | locus YLR262C, strain YPT6, active compounds read low 1.02 | locus YML094W, strain GIM5, active compounds read low 1.01 | locus YMR219W, strain ESC1, active compounds read low 0.982 | locus YMR263W, strain SAP30, active compounds read low 1.01 | locus YMR307W, strain GAS1, active compounds read low 1.07 | locus YNL153C, strain GIM3, active compounds read low 1.03 | locus YNL298W, strain CLA4 (second series), active compounds read low 1.04 | locus YNL322C, strain KRE1, active compounds read low 0.985 | locus YNR030W, strain Alg12, active compounds read low 1.01 | locus YPL055C, strain LGE1, active compounds read low 0.972 | locus YPL241C, strain CIN2, active compounds read low 1 | locus YPR135W, strain CTF4, active compounds read low 1.09

O=C(Nc1cc2c(s1)-c1cc(Cl)ccc1SC2)Oc1ccccc1
inactive: locus YAR019C, strain CDC15, active compounds read low 0.977 | locus YBL105C, strain PKC1, active compounds read low 1.01 | locus YBR135W, strain CKS1, active compounds read low 1.01 | locus YBR136W, strain MEC1, active compounds read low 0.995 | locus YBR160W, strain CDC28, active compounds read low 0.99 | locus YDL017W, strain CDC7, active compounds read low 1.01 | locus YDL028C, strain MPS1, active compounds read low 0.984 | [1] 0.989 | locus YDL108W, strain KIN28, active compounds read low 0.986 | locus YDL132W, strain cdc53, active compounds read low 1 | locus YDL214C, strain PRR2, active compounds read low 0.928 | locus YDR052C, strain DBF4, active compounds read low 0.997 | locus YDR054C, strain cdc34, active compounds read low 0.999 | locus YDR226W, strain ADK1, active compounds read low 1 | locus YDR477W, strain SNF1, active compounds read low 0.964 | locus YER123W, strain YCK3, active compounds read low 0.936 | locus YER133W, strain GLC7, active compounds read low 0.972 | locus YFL009W, strain cdc4, active compounds read low 0.997 | locus YFL029C, strain CAK1, active compounds read low 0.978 | locus YFR003C, strain YPI1, active compounds read low 0.998 | locus YFR019W, strain FAB1, active compounds read low 0.927 | locus YFR028C, strain CDC14, active compounds read low 1 | locus YGR040W, strain KSS1, active compounds read low 0.97 | locus YGR052W, strain FMP48, active compounds read low 1.01 | locus YGR092W, strain DBF2, active compounds read low 0.966 | [2] 0.911 | locus YHR079C, strain IRE1, active compounds read low 0.939 | locus YHR082C, strain KSP1, active compounds read low 0.962 | locus YHR205W, strain SCH9, active compounds read low 0.914 | locus YIL147C, strain SLN1, active compounds read low 0.994 | locus YJL095W, strain BCK1, active compounds read low 0.927 | locus YJL128C, strain PBS2, active compounds read low 1.02 | locus YJL157C, strain FAR1, active compounds read low 0.959 | locus YJR016C, strain ILV3, active compounds read low 0.999 | locus YJR066W, strain TOR1 (second series), active compounds read low 0.946 | locus YJR066W, strain TOR1, active compounds read low 0.951 | locus YKL048C, strain ELM1, active compounds read low 0.98 | locus YKL067W, strain YNK1, active compounds read low 0.946 | locus YKL101W, strain HSL1, active compounds read low 0.953 | locus YKL193C, strain SDS22, active compounds read low 1.01 | locus YKL203C, strain TOR2, active compounds read low 1.01 | locus YLR133W, strain CKI1, active compounds read low 0.938 | locus YLR403W, strain SFP1, active compounds read low 0.946 | locus YML070W, strain DAK1, active compounds read low 0.957 | locus YMR001C, strain CDC5, active compounds read low 1 | locus YMR205C, strain PFK2 (second series), active compounds read low 0.966 | locus YMR277W, strain FCP1, active compounds read low 0.999 | locus YNL006W, strain LST8, active compounds read low 0.99 | locus YNL020C, strain ARK1, active compounds read low 0.938 | locus YNL161W, strain CBK1, active compounds read low 0.993 | locus YNL183C, strain NPR1, active compounds read low 0.941 | locus YNL207W, strain RIO2, active compounds read low 0.997 | locus YNL222W, strain SSU72, active compounds read low 1.01 | locus YNL307C, strain MCK1 (second series), active compounds read low 0.949 | locus YOL078W, strain AVO1, active compounds read low 1 | locus YOL136C, strain PFK27, active compounds read low 0.914 | locus YOR061W, strain CKA2, active compounds read low 0.934 | locus YOR119C, strain RIO1, active compounds read low 0.988 | locus YOR231W, strain MKK1, active compounds read low 0.949 | locus YOR329C, strain SCD5, active compounds read low 1 | locus YPL031C, strain PHO85, active compounds read low 0.963 | locus YPL153C, strain RAD53, active compounds read low 0.968 | locus YPL204W, strain HRR25, active compounds read low 0.959 | locus YPL209C, strain IPL1, active compounds read low 1 | locus YPL256C, strain CLN2, active compounds read low 0.912 | locus YPR025C, strain CCL1, active compounds read low 1.01 | locus YPR106W, strain ISR1, active compounds read low 0.997 | locus YPR111W, strain DBF20, active compounds read low 1.01 | strain NNK1, active compounds read low 1 | strain TSCII, active compounds read low 1
active: locus YLR113W, strain HOG1, active compounds read low 0.849
